Nrf2 ARE act: activates Nrf2 signaling; AREc32 ARE-luciferase reporter (MCF7-derived line), luminescence, 24 h; Potency, µM (highest dose often 46.1 µM), most hits filed as activators; 0.31% of 410,000 active; AID 624171; note: nearly all actives have a fitted effect of over 65% in size
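Cells of the AREc32 ARE-luciferase line are plated in OPTI-MEM containing 5% FBS and left overnight at 37 deg C. Compounds are pinned in, incubation continues 24 hr, and firefly luciferase signal is then measured.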
A549 tox: A549 cytotoxicity, counter-screen for Nrf2 inhibitors. A549 ARE-Fluc cells, CellTiter-Fluor viability, 18-24 h. Potency, µM (series often up to 46 µM), most hits filed as inhibitors. 0.16% of 390,000 active. AID 504648
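A549 ARE_Fluc cells in 5% FBS OPTI-MEM were exposed to compounds in concentration-response for 18-24 h at 37 deg C. Viability was read by CellTiter-Fluor fluorescence (Ex 405/Em 525) after 30 min, before the luciferase read.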
ATXN2 expr inh: reduces ATXN2 reporter expression in HEK-293 cells; HEK-293 ATXN2-luciferase reporter, luminescence, 24 h; Potency, µM (titrated, usually from 57 µM), most hits filed as inhibitors; 0.72% of 360,000 active; AID 1745845; note: nearly all actives have a fitted effect of over 55% in size
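ATXN2-luciferase reporter cells (luciferase flanked by upstream and downstream ATXN2 gene portions) were treated 24 h at 37 °C with compounds at up to 57 uM. SteadyGlo luminescence gave expression; GF-AFC fluorescence gave viability.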
S2 tox: reduces viability in counter-screen for ATXN expression inhibitors. Potency, µM (series often up to 56.7 µM), hits mostly cytotoxic. AID 651635. S2 cells (HEK-293 line with an ATXN2-luciferase reporter) viability, CellTiter-Fluor protease fluorescence, 24 h. 0.49% of 400,000 active; note: nearly all actives have a fitted effect of over 40% in size
Nrf2 block: blocks Nrf2 signaling; 2.1% of 360,000 active; A549 ARE-Fluc reporter, luciferase luminescence, 18-24 h; Potency, µM (series often up to 46 µM), most hits filed as inhibitors; AID 504444; note: nearly all actives have a fitted effect of over 60% in size
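Cells were seeded and rested 2 h, then exposed to compounds for 18-24 h. CellTiter-Fluor was read first as a viability measure. BugLite was added 15 min before the final luminescent read of ARE-luciferase activity in A549 cells.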
Large screens that a line does not name were inactive; ! = a repeat was not active. The list is not random: actives were taken first. Their share in the collection is about 2.9%. Calls come from the whole dose curve; as a rule, active = well fitted curve in the direction sought with a large enough effect; inconclusive = small, poorly fitted or top-dose-only effect, or another doubt; inactive = no such curve, though single readings can be large; an effect the other way counts as inactive or inconclusive.

COc1cc(OC)c(NC(=O)c2ccc3c(Cl)c4c(nc3c2)CCCC4)cc1Cl	none
O=[N+]([O-])c1cc2no[n+]([O-])c2cc1N1CCCCC1	Nrf2 ARE act inconclusive, ATXN2 expr inh 9.47µM, S2 tox 5.32µM
Oc1cccc(C(Nc2ccccn2)c2ccc3cccnc3c2O)c1Cl (configuration not stated)	ATXN2 expr inh 8.9µM, S2 tox inconclusive, Nrf2 block inconclusive
CC(C)c1nc2n(n1)C1(CCCCC1)[C@@H]1CCCC[C@@H]1N2	none
COc1ccccc1-c1ccnc(-n2ncc(C(=O)NC(C)(C)CO)c2C2CC2)n1	none (no result: Nrf2 ARE act, A549 tox, ATXN2 expr inh, Nrf2 block)
CC(=O)c1nn(-c2ccc(OC(F)(F)F)cc2)nc1Nc1ccc(C)cc1	none (no result: ATXN2 expr inh, S2 tox)
CCCCCn1c(Sc2nc3ccccc3s2)nc2c1c(=O)[nH]c(=O)n2C	Nrf2 block 16µM
Cc1ccc2nc(N(CCCN(C)C)C(=O)c3cc(-c4cccs4)nc4ccccc34)sc2c1	A549 tox inconclusive, ATXN2 expr inh inconclusive, S2 tox 32µM, Nrf2 block inconclusive
CC(=O)Nc1ccc(S(=O)(=O)Nc2ccc(C)c([N+](=O)[O-])c2)cc1	Nrf2 block 26µM (no result: ATXN2 expr inh)
Cc1cc(C)cc(NC(=S)NCc2cccs2)c1	A549 tox inconclusive, Nrf2 block 23µM
O=C(c1ccc(Br)c([N+](=O)[O-])c1)N1CCN(Cc2ccccc2)CC1	none (no result: ATXN2 expr inh)
O=C(Cc1ccccc1F)Nc1nc(-c2ccc(F)c(F)c2)cs1	none
C=CCN1C(=O)/C(=C\c2ccco2)C(C(=O)OC)=C1C	Nrf2 ARE act inconclusive
COc1cc(=O)n2c(c1C(=O)N(C)Cc1nonc1C)CCN(Cc1ccc(C)cc1C)CC2	none (no result: Nrf2 ARE act, A549 tox, ATXN2 expr inh, Nrf2 block)
COc1ccc(-n2c(=S)[nH]c3cc(C(=O)NC4CCCCC4)ccc3c2=O)c(OC)c1	Nrf2 block 14.6µM
Cc1nc2sc(-c3ccccc3)nn2c(=O)c1Br	Nrf2 ARE act inconclusive, Nrf2 block inconclusive
CCOC(=O)N1CCN(C(=O)CNC(=O)c2ccc(Cl)cc2Cl)CC1	none
COc1ccc(F)cc1-c1cc(NC=O)c2ncc(-c3cccc(C(=O)N(C)C)c3)n2c1	ATXN2 expr inh 25.1µM, S2 tox inconclusive (no result: A549 tox, Nrf2 block)
NS(=O)(=O)c1ccc(CNc2ncnc3sccc23)cc1	none
Cc1ccc(CN2CCCn3nc(C(=O)NCc4cc(C)ccc4C)cc3C2=O)cc1	S2 tox inconclusive (no result: Nrf2 block)
CN(CC(=O)Nc1ccc(F)c(Cl)c1)S(=O)(=O)c1cccc2nsnc12	S2 tox inconclusive, Nrf2 block 26µM
N=c1nc(-c2ccccc2)n(-c2ccccc2)s1	none (no result: Nrf2 ARE act, ATXN2 expr inh, S2 tox)
COc1ccc(C2=C(C)C(=NCCCN3CCN(c4cc(C)ccc4C)CC3)NS2(=O)=O)cc1	none (no result: ATXN2 expr inh, S2 tox)
CCC(C)(C)C(=O)Nc1ncc(S(=O)(=O)c2ccc([N+](=O)[O-])cc2)s1	Nrf2 block inconclusive
Cc1c(P(=S)(c2ccccc2)c2ccccc2)c2ccccc2n1C(=O)NCc1ccc(F)cc1	Nrf2 block inconclusive (no result: Nrf2 ARE act, ATXN2 expr inh, S2 tox)
COc1ccc(/C=C2\C(=O)ON=C2c2ccccc2)cc1	ATXN2 expr inh inconclusive, S2 tox 20µM
Cc1cccc(C(=O)Nc2scc(-c3ccc(Br)cc3)c2C(=O)O)c1	S2 tox inconclusive, Nrf2 block 11.6µM
COc1ccc([N+](=O)[O-])cc1NC(=O)CSc1nc(C)cc(C)n1	none
Oc1[nH]c2ccc(Br)cc2c1N=NC(=S)N1CCOCC1	A549 tox inconclusive, ATXN2 expr inh 0.71µM, S2 tox inconclusive, Nrf2 block inconclusive
CCOC(=O)Cc1ccc(NC(=O)Nc2nnc(N3CCCCC3C)s2)cc1 (configuration not stated)	A549 tox inconclusive, Nrf2 block 21µM (no result: ATXN2 expr inh, S2 tox)
CCc1nnc(NS(=O)(=O)c2ccc(NC(=O)c3ccc([N+](=O)[O-])s3)cc2)s1	Nrf2 ARE act 14µM (no result: A549 tox, ATXN2 expr inh, Nrf2 block)
CCOc1ccc(C(=O)Nc2ccc(S(=O)(=O)N3CCCCC3c3cccnc3)cc2)cc1 (configuration not stated)	ATXN2 expr inh 17.8µM, S2 tox inconclusive (no result: Nrf2 block)
O=C1/C(=C\c2ccco2)NC(=S)N1c1ccccc1	Nrf2 ARE act 8.9µM, S2 tox inconclusive, Nrf2 block inconclusive
CCCCCC[n+]1ccccc1/C=C/c1ccc(N(C)C)cc1	ATXN2 expr inh inconclusive (no result: A549 tox, S2 tox, Nrf2 block)
COc1cccc2sc3ccc(C#CC4(O)CCCCC4)cc3c(=O)c12	ATXN2 expr inh inconclusive, Nrf2 block inconclusive
Cc1cccc(NC(=O)CN2C(=O)C(c3ccc(F)cc3)=NC23CCCCCC3)c1	none (no result: ATXN2 expr inh, S2 tox)
Cc1cn(C2CC3OCC(NC(=O)C4CCCN4C(=O)OC(C)(C)C)C3O2)c(=O)[nH]c1=O (configuration not stated)	Nrf2 block inconclusive (no result: Nrf2 ARE act, ATXN2 expr inh, S2 tox)
CN(C)CCNC(=O)c1cccc2nc3cccc(F)c3nc12	A549 tox 10µM, ATXN2 expr inh 8.9µM, S2 tox inconclusive, Nrf2 block 4.6µM
COCCN(C)C(=O)c1cnn(-c2ncc3c(n2)-c2ccccc2CCC3)c1C1CC1	none (no result: Nrf2 ARE act, A549 tox, ATXN2 expr inh, Nrf2 block)
N/C(=N\OC(=O)c1cccc2ccccc12)c1ccccn1	S2 tox inconclusive, Nrf2 block inconclusive
COc1cc(=O)n2c(c1C(=O)N(C)Cc1nonc1C)CCN(C(=O)c1ccc(C)c(C)c1)CC2	none (no result: Nrf2 ARE act, A549 tox, ATXN2 expr inh, Nrf2 block)
Cc1ccc(S(=O)(=O)N2CCN(C(=O)CNC(=O)c3ccc(Cl)cc3)CC2)cc1	Nrf2 block 21µM
CC(=O)Nc1cc(NC(C)=O)cc(-c2nc3ccccc3[nH]2)c1	ATXN2 expr inh inconclusive, S2 tox 32µM!
CCC[C@H](CN[C@@H](CNC)[C@H](C)CC)NCCc1cc(C(F)(F)F)cc(C(F)(F)F)c1	ATXN2 expr inh inconclusive (no result: S2 tox)
Cc1ccccc1/C=C/C(=O)c1ccc([N+](=O)[O-])o1	Nrf2 ARE act inconclusive, ATXN2 expr inh 12.6µM, S2 tox 12.6µM, Nrf2 block inconclusive
CC(NC(=O)COC(=O)CCc1ccccc1)c1ccccc1 (configuration not stated)	A549 tox 23µM, Nrf2 block inconclusive
COC(=O)[C@@H]1CCCN1Cc1ccc2c(c1)CN(Cc1ccccc1F)CCO2	none (no result: Nrf2 ARE act, A549 tox, ATXN2 expr inh, Nrf2 block)
O=C(/C=C/c1cccc([N+](=O)[O-])c1)c1ccco1	A549 tox inconclusive, S2 tox inconclusive
O=C(CC(Nc1ccccc1Cl)C(=O)O)c1ccccc1 (configuration not stated)	Nrf2 ARE act inconclusive, Nrf2 block inconclusive
COc1ccc(NC(=O)c2ccc([N+](=O)[O-])s2)c([N+](=O)[O-])c1	Nrf2 ARE act 10µM
Cc1ccc(NC(=O)C(Nc2ccccc2)c2ccccc2)cc1 (configuration not stated)	none
CC(=O)Nc1ccc(NC2=Nc3ccccc3N3C2=Nc2c(c(C)nn2-c2ccccc2)C3c2ccccc2)cc1 (configuration not stated)	ATXN2 expr inh 7.94µM, S2 tox inconclusive, Nrf2 block inconclusive
O=C(Nc1cccc(Cl)c1)c1nc[nH]c1C(=O)NCCCCNC(=O)c1[nH]cnc1C(=O)Nc1cccc(Cl)c1	none
CNC(=O)c1cc(Oc2ccc(NC(=O)Nc3ccc(Cl)c(C(F)(F)F)c3)cc2)ccn1	A549 tox inconclusive, ATXN2 expr inh 18µM!, S2 tox 16µM, Nrf2 block 26µM
Oc1ccccc1N=Nc1ccccc1O	S2 tox 0.89µM (no result: ATXN2 expr inh)
O=C(NCc1cn2ccccc2n1)c1ccccc1	none
